Compound activity as filed in PubChem.
HCV inh = qHTS Assay for Inhibitors of Hepatitis C Virus (HCV); Huh7.5.1 HCVcc-Cre infection, luciferase reporter, 44 h; Potency, µM (titrated, usually from 41.8 µM), for inactives: at the top dose activity change, negative = inhibition, usual class: inhibitors; 3.4% of 340,000 active; AID 651820, 2012; also: potency is read from the fitted curve at half-maximal effect
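Infectious HCV cell culture screen: compound-treated cells (1,000/well, pre-plated 4 h) are infected with HCVcc-Cre at roughly 0.5 moi and grown 44 h. Infection is quantified by luciferase signal after 15 min substrate incubation at room temperature.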
Lassa entry inh = qHTS for Inhibitors of binding or entry into cells for Lassa Virus; Lassa virus pseudotype entry inhibition, cell reporter; Potency, µM (series often up to 37.9 µM), inactives show top-dose activity change, negative = inhibition, usual class: inhibitors; 1.2% of 300,000 active; calls by dose curve; tested in HEK293 cells; also: potency is read from the fitted curve at half-maximal effect; nearly all actives have a fitted effect of over 50% in size
Pf growth 48h = Primary qHTS for delayed death inhibitors of the malarial parasite plastid, 48 hour incubation; Potency, µM (doses to about 28.7 µM), for the others: top-dose activity change, negative = inhibition, usual class: inhibitors; 5.9% of 310,000 active; AID 504832, 2011; P. falciparum luciferase growth in erythrocytes, 48 h; also: potency is read from the fitted curve at half-maximal effect
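Luciferase-expressing parasites in RBCs, 2% Hct / 0.1% parasitemia final; RPMI 1640 + 0.5% Albumax; 37 C, 5% CO2, one generation; luminescence read-out, lower signal = inhibition.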
MARV entry inh = qHTS for inhibitors of binding or entry into cells for Marburg Virus | Marburg virus pseudotyped entry inhibition, cell reporter | 1.8% of 300,000 active | Potency, µM (titrated, usually from 37.8 µM), inactives show at the highest dose activity change, negative = inhibition, hits mostly inhibitors; calls by dose curve; tested in HEK293 cells; also: potency is read from the fitted curve at half-maximal effect
HCMV inh = qHTS Assay for inhibitors of the human cytomegalovirus (HCMV) | 4.5% of 410,000 active | activity change, negative = inhibition, % at 57.5 µM | AID 1259415, 2018 | HFF cells, HCMV-luciferase reporter, 72 h; active compounds read low; in the data active = activity change below about -60%; inconclusive = no clear call, values can overlap the other calls; inactive = above about -39%
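Compounds were evaluated in HFFs infected with an HCMV luciferase reporter virus (MOI 1 PFU/cell). Luciferase in lysates collected 72 h post infection served as the replication measure.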
Pf growth 96h = Primary qHTS for delayed death inhibitors of the malarial parasite plastid, 96 hour incubation | P. falciparum luciferase reporter growth, 96 h | Potency, µM (doses to about 28.7 µM), without a hit: top-dose activity change, negative = inhibition, usual class: inhibitors | 6.9% of 320,000 active; also: potency is read from the fitted curve at half-maximal effect
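Two parasite generations (96 h, 37 C, 5% CO2) of compound exposure in infected erythrocytes (0.05% parasitemia, 2% hematocrit). Luciferase-reporter P. falciparum; decreased luminescence indicates inhibited growth, aimed at apicoplast-acting delayed death.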
* = called active by the depositor; ? = inconclusive; nt = no result given; [ ] = remark or other dose. Only some compounds are listed: those with a hit (about 14% of all), similar ones and a draw of the others. Unless noted, calls follow the shape of the dose curve; as a rule, active = well fitted inhibition curve with a large enough effect; inconclusive = small, poorly fitted or top-dose-only effect, or another doubt; inactive = no such curve, though single readings can be large or run the other way. % is scaled to controls: 0 for no effect and ±100 for the full control effect.

SMILES	HCV inh	Lassa entry inh	Pf growth 48h	MARV entry inh	HCMV inh	Pf growth 96h
Cc1cc(C(=O)OC(C(=O)Nc2ccc(C)c(Cl)c2)c2ccccc2)c(C)o1 (stereo not drawn)	?	8.7%	10.4µM*	-20.5%	-35.6	?
CCCCN(C(=O)Cc1ccc(S(=O)(=O)N2CCOCC2)s1)c1ccccc1	-8.0%	4.3%	?	13.9%	-16.8	11.7µM*
COc1cc(CNS(=O)(=O)c2ccc3c(c2)CC(C)N3C(C)=O)cc(OC)c1OC (stereo not drawn)	-20.7%	10.6%[46.1 µM]	?	1.0%[46.1 µM]	-26.6	5.86µM*
COCCNc1nc(SC)nc2sc3c(c12)CCN(C)C3	-17.8%	nt	0.4%	nt	-26.6	?
CCc1cc2c3c(c1)C1(C(=O)N3C(C)(C)CC2C)C(C#N)=C(N)N2C(=C1C#N)Nc1ccccc12 (stereo not drawn)	?	12.6µM*	9.28µM*	?	?	-9.8%
O=C1NC[C@@H](CCCCN2C[C@H](Cc3ccccc3)N(CCc3ccc(O)cc3)C(=O)C2=O)N(CCc2ccccc2)C1=O	nt	nt	nt	nt	-2.0	nt
COc1ccc(NC(=O)C2CCC(CNS(=O)(=O)c3ccc(Br)s3)CC2)cc1OC (stereo not drawn)	nt	-5.0%[46.1 µM]	nt	-11.0%[46.1 µM]	-20.8	nt
O=C(C1=C[C@@H](c2csc3ccccc23)C[C@@H](OCc2ccc(CO)cc2)O1)N1CCN(Cc2ccc3c(c2)OCO3)CC1	-8.9%[8.37 µM]	nt	?	nt	2.2	5.22µM*
CC1(C)Cc2nc(-c3ccccc3)nc(SCC(=O)N3CCOCC3)c2CO1	17.3%	nt	-8.5%	nt	-28.3	?
Cc1ccc(CNC(=O)CN2C(=O)CSc3c2c(C)nn3-c2ccccc2)cc1	nt	-26.3%[46.1 µM]	nt	nt	-22.8	nt
O=C(NCc1ccccc1)c1ccc(CS(=O)(=O)c2ccccc2)o1	20.1%	-5.1%	nt	?	-6.5	10.4µM*
COC(=O)[C@H]1[C@H](CO)[C@H]2Cn3c(cccc3=O)[C@H]2N1Cc1ccccc1Cl	nt	nt	nt	nt	18.5	nt
CCOC(=O)c1c(C)n(C)c2ccc(O)c(CN3CCN(C)CC3)c12	?	13.1%	0.6%	-25.4%	2.0	-0.2%[5.75 µM]
CCn1nc(-c2ccccc2)c(-c2ccccc2)c(C(=O)OCCOC)c1=O	nt	-1.4%[46.1 µM]	nt	7.5%[46.1 µM]	47.9	nt
COc1ccc2cc3cc(C(=O)Nc4ccc5c(c4)OCCO5)oc3nc2c1	11.2µM*	?	?	?	-18.5	-1.2%
CN(Cc1ccc(OCC(O)CN2CCCCC2)cc1)Cc1ccnc2ccccc12 (stereo not drawn)	5.62µM*	nt	11.7µM*	nt	-65.8*	3.4%
Cc1ccc(S(=O)(=O)NCCC(=O)NCCCSc2ccccc2)cc1	?	nt	?	nt	-75.0*	?
CCOC(=O)c1sc2ncnc(N3CCN(C)CC3)c2c1C	-16.4%	nt	21.2%	nt	-18.0	91.3%
O=C(Nc1ccccc1O)c1cc(S(=O)(=O)N2CCCC2)ccc1Cl	nt	-28.8%[46.1 µM]	nt	nt	-23.4	nt
CCOC(=O)c1c(C)[nH]c(C(=O)OCC(=O)NCc2ccc(OC)c(OC)c2)c1C	10µM*	-25.7%	?	-36.7%	-16.5	?
Cn1c(SCc2ccc(C(F)(F)F)cc2)nc2c([nH]c3ccccc32)c1=O	nt	10.6%[46.1 µM]	nt	nt	52.7	nt
CN1CCN(CCCNC(=O)c2ccc(/C=C3\Oc4ccccc4N(Cc4ccccc4F)C3=O)cc2)CC1	14.1µM*	nt	?	nt	-30.0	4.3%
O=C1c2ccccc2C(=O)c2c1ccc1c(=O)n(-c3ccccc3)[nH]c21	?	8.3%	1.1%	-18.3%	-65.2*	19.0%
COc1ccc(-c2csc3ncnc(N4CCN(c5ccccc5[N+](=O)[O-])CC4)c23)cc1	15.8µM*	?	?	?	nt	9.28µM*
Cc1ccc2oc(C(=O)N(Cc3sccc3C)C3CCS(=O)(=O)C3)c(C)c2c1 (stereo not drawn)	nt	?	nt	3.16µM*	8.1	nt
SMILES	HCV inh	Lassa entry inh	Pf growth 48h	MARV entry inh	HCMV inh	Pf growth 96h
COc1ccc(NC(=O)CCS(=O)(=O)c2ccc3nc(C)sc3c2)cc1Cl	nt	16.0%[46.1 µM]	nt	nt	-14.8	nt
CCN(c1ccc(NC(=O)c2ccc(N3CCCC3=O)cc2)cc1)C(C)C	?	?	?	?	-70.1*	?
COC(=O)c1cccc(CN2C(=O)SC(Nc3ccccc3C)C2=O)c1 (stereo not drawn)	nt	-8.3%[46.1 µM]	nt	-1.5%[46.1 µM]	17.4	nt
Cc1cc(=O)[nH]c(SCCc2ccccc2)n1	8.8%	21.7%[46.1 µM]	14.5%	17.9%[46.1 µM]	-20.5	53.4%
COc1ccc(CCNc2cc(C)nc3c(-c4ccccc4)cnn23)cc1OC	?	8.91µM*	-23.8%	9.2µM*	-68.2*	-4.7%
COc1ccc(N=C2SCC(c3ccccc3)=NN2C)cc1	?	nt	2.62µM*	nt	-13.8	11.8%
Cc1ccc(C(=O)c2ccccc2C(=O)OCC(=O)Nc2cccc([N+](=O)[O-])c2)cc1	-9.2%	-25.0%	17.2%	?	-35.2	-8.2%
COc1ccc(CCNC(c2ccc(F)cc2)c2nnc(-c3ccccc3Cl)o2)cc1OC (stereo not drawn)	nt	-28.4%[46.1 µM]	nt	12.6µM*	-9.1	nt
CCOc1ccc2nc(N(CCN(CC)CC)C(=O)/C=C/c3cccs3)sc2c1	?	-23.7%[46.1 µM]	?	?	?	?
COc1ccc(C(=O)Nc2ccccc2C(=O)NC2CC2)c(OC)c1OC	nt	nt	nt	nt	5.3	nt
COc1ccc(-n2nc3c(c2NC(=O)C(C)Oc2ccccc2)CS(=O)(=O)C3)cc1 (stereo not drawn)	11.6%	nt	0.2%	nt	-24.2	9.28µM*
COc1cccc(C2CC(c3ccccc3)=NN2S(=O)(=O)c2ccc(C)cc2)c1OC (stereo not drawn)	?	?	?	6.1%[46.1 µM]	-39.7	?
Cc1ccc(C)c(N2CCN(C(=O)Cn3c(=O)c4cccn4c4ccc(F)cc43)CC2)c1	nt	1.2%[46.1 µM]	nt	nt	20.2	nt
COc1cccc(C2CC(=O)Nc3c2c(=O)n(C)c2nc4ccccc4n32)c1OC (stereo not drawn)	nt	-0.1%[46.1 µM]	nt	-2.9%[46.1 µM]	-8.4	nt
COc1cccc(N(CC(=O)NCCSc2ccccn2)S(=O)(=O)c2ccccc2)c1	-16.5%	-4.0%	13.1µM*	?	7.7	5.3%
CCN(CC)C(=O)CC(c1ccc(F)cc1)c1ccc(OC)cc1 (stereo not drawn)	-9.3%	-23.8%	-10.4%	-24.6%	-66.8*	?
O=c1oc(-c2ccc([N+](=O)[O-])cc2)nc2ccccc12	7.0%	nt	?	nt	26.4	?
CC(C)(C)C1CCC(=NNC(=O)CC(=O)NCc2ccccc2)CC1 (stereo not drawn)	46.1%	-1.5%	9.8%	7.6%	-4.7	2.08µM*
CCCN(CC(=O)Nc1ccccc1OC)C(=O)Cc1ccc2c(c1)CCC2	2.2%	nt	10.4µM*	nt	nt	?
COC(=O)[C@]12CCCCC=C1N(Cc1ccc(Cl)cc1Cl)C(=O)[C@H](CC(=O)NCc1cccs1)C2	nt	nt	nt	nt	34.8	nt
